“And” between values parts separate entries of the source, which are not always exact repeats. Identical values can stand only once. In all, about 310,000 compounds went through this assay and about 1,000 (0.32%) were called active. No rule for the calls is given here. The list is a sample of the results. Measured potencies and affinities stand elsewhere.
Experiment: Inhibition of PhoP regulon, Salmonella typhi GFP reporter cells, confirmation, 4 h (AID 1850);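 also: 0% = induced wells with vehicle and 100% = uninduced wells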
Details: Salmonella Typhi PhoP-promoter GFP reporter, fluorescence, at 50 µM, hits give high values

Row | Structure (SMILES) | inhibition
1 | CCOC(=O)c1ccc(NC(=O)N2CCOCC2)cc1 | 9.07% (inactive)
2 | O=C(CCN1C(=O)C2CC=C(Cl)CC2C1=O)N1CCCCC1 (stereo not drawn) | 4.62% (inactive)
3 | O=C1c2ccccc2-c2nc3ccccc3n21 | -6.73% (inactive) and -7.55% (inactive)
4 | CCCOc1ccc(Br)cc1CSC(=N)N | 20.4% (inactive)
5 | CCOc1ccc(Br)cc1CSC(=N)N | -6.33% (inactive)
6 | O=C(CN1C(=O)NC2(CCCC2)C1=O)Nc1ccc(S(=O)(=O)N2CCOCC2)cc1 | -0.54% (inactive)
7 | OCCNc1nc(Nc2ccc(O)cc2)nc2ccccc12 | 1.07% (inactive)
8 | OCCNc1nc(NCc2ccccc2)c2ccccc2n1 | -4.21% (inactive)
9 | Cc1ccc(Nc2nc(N)c([N+](=O)[O-])c(NCCO)n2)cc1C | 13.6% (inactive)
10 | OCCNc1nc(-c2ccccc2)nc2ccccc12 | 16% (inactive)
11 | OCCNc1nc(Nc2ccccc2)nc(Nc2ccccc2)n1 | -3.62% (inactive)
12 | O=C(NCCO)c1nc(NCCO)c2ccccc2n1 | -2.84% (inactive)
13 | Cc1cc(NCCO)c2ccccc2n1 | -12.1% (inactive)
14 | OCCNc1nc(Nc2ccccc2Cl)nc(N2CCCC2)n1 | -6.06% (inactive)
15 | O=C(CSc1ccc2c(c1)OCCO2)NCc1ccccc1 | 6.58% (inactive)
16 | CC(Sc1nnc(Nc2ccccc2)s1)C(=O)NC1CCCc2ccccc21 (stereo not drawn) | 9.25% (inactive)
17 | O=C(COc1ccc(Br)cc1)N(CCO)CCO | -3.36% (inactive)
18 | O=P(O)(Oc1ccccc1)OC(c1ccccc1)C(F)(F)C(F)(F)F (stereo not drawn) | 5.37% (inactive)
19 | O=C(NCCNS(=O)(=O)c1ccc(Cl)cc1)c1cc(OCC(F)(F)F)ccc1OCC(F)(F)F | 0.75% (inactive)
20 | c1coc(-c2cc(C3CCNCC3)[nH]n2)c1 | 10.6% (inactive)
21 | CC(Oc1ccccc1)C(=O)N=C1SC2CS(=O)(=O)CC2N1Cc1ccc(F)cc1 (stereo not drawn) | 2.75% (inactive)
22 | COc1cc(C(=O)OCC(=O)NCc2ccc(F)cc2)cc(NC(=O)c2cccs2)c1OC | 12.9% (inactive)
23 | COCCN(Cc1cc2cc3c(cc2nc1Cl)OCO3)C(=O)c1ccc(C)cc1 | -6.89% (inactive)
24 | CCc1ccc(CN2C(=O)c3ccccc3C2C(=O)NCc2cccnc2)cc1 (stereo not drawn) | -8.38% (inactive)
25 | OCCNc1nc(Nc2cccc(O)c2)nc2ccccc12 | -3.51% (inactive)

Row | Structure (SMILES) | inhibition
26 | COc1ccc(OC)c(Nc2nc(NCCO)c3ccccc3n2)c1 | -0.87% (inactive)
27 | CN1N=C(C(=O)Nc2ccc3c(c2)CCC3)CCC1=O | -2.98% (inactive)
28 | COc1cccc(COc2ncnc3sccc23)c1 | 3.57% (inactive)
29 | O=C(O)c1oc2ccccc2c1CN1CCN(c2ccccc2)CC1 | -0.62% (inactive)
30 | COc1ccc(OCC(=O)Nn2c(-c3cccc(OC)c3)nc3ccccc3c2=O)cc1 | -2.54% (inactive)
31 | COCCCn1c(SCC(=O)NC2CCCC2)nnc1-c1cccs1 | 7.9% (inactive)
32 | COc1ccc(/C(O)=C/C(=O)C(=O)NNC(=O)c2ccccc2)cc1 | 12.4% (inactive)
33 | Nc1ccccc1C(=O)NNC(=O)C(=O)/C=C(\O)c1ccccc1 | 3.15% (inactive)
34 | COc1ccc(-c2nnc(OC)c3ccccc23)cc1 | -2.2% (inactive)
35 | O=C(O)C1=C[C@H](c2csc3ccccc23)C[C@H](OCc2ccc(CO)cc2)O1 | 17.9% (inactive)
36 | NS(=O)(=O)c1ccc(CCNC(=O)C2CCCO2)cc1 (stereo not drawn) | -6.93% (inactive)
37 | CC(C)N1C(=O)/C(=C\c2nc3ccccc3c(=O)n2-c2ccccc2)c2ccccc21 | -1.3% (inactive)
38 | Cn1c(N)c(C(C[N+](=O)[O-])c2ccccc2Cl)c(=O)n(C)c1=O (stereo not drawn) | 16% (inactive)
39 | COc1cc(C(C[N+](=O)[O-])c2c(N)n(C)c(=O)n(C)c2=O)ccc1O (stereo not drawn) | -9.41% (inactive)
40 | Cc1c(CCC(=O)NCCCn2ccnc2)c(=O)oc2c(C)c3oc4c(c3cc12)CCCC4 | 2.2% (inactive)
41 | Cc1ccccc1S(=O)(=O)Cc1ccc(C(=O)O)o1 | -5.44% (inactive)
42 | Cn1c(NC2CCCCC2)cc(=O)n(C)c1=O | -41.1% (inactive)
43 | Cc1cc(C)cc(Nc2cc(=O)n(C3CCCCC3)c(=O)[nH]2)c1 | 3.88% (inactive)
44 | O=C(O)c1ccccc1NCc1cccs1 | -6.17% (inactive)
45 | O=C(NNc1c2ccccc2nc2ccccc12)c1ccccc1Cl | 5.14% (inactive)
46 | Cc1cc(C(=O)Cn2nc(C(=O)O)c3ccccc3c2=O)c(C)n1CC(F)(F)F | -16% (inactive)
47 | O=C(NNC(=O)C1CC=CCC1)c1cccc(Br)c1 (stereo not drawn) | 5.92% (inactive)
48 | CCOc1cc(CN2CCc3c([nH]c4ccccc34)C2)ccc1OC | -1.33% (inactive)
49 | CCCCCCNC(=O)C(=O)NCCc1ccc(Cl)cc1 | -2.68% (inactive)
50 | CCCCCc1ccc(CC(=O)O)cc1 | 7.27% (inactive)

Row | Structure (SMILES) | inhibition
51 | Cc1[nH]c2ccccc2c1C(=O)CN1C(=O)C(=O)N(Cc2ccco2)C1=O | -2.82% (inactive)
52 | CN(Cc1ccccc1)CC(O)COc1ccc(CNCc2cc3ccccc3s2)cc1 (stereo not drawn) | 5.91% (inactive)
53 | CN(Cc1ccccc1)CC(O)COc1ccc(CNCc2cccnc2)cc1 (stereo not drawn) | 6.07% (inactive)
54 | COc1ccc(OC(C)C(=O)NCc2cccnc2)cc1 (stereo not drawn) | -6.99% (inactive)
55 | O=C(Nc1cccc(Cl)c1)c1ccccc1 | -1.86% (inactive)
56 | O=C(Nc1ccc(Cl)c(Cl)c1)c1ccccc1 | -28.6% (inactive)
57 | COc1cc(C)ccc1N(CCCN1C(=O)c2cccc3cccc(c23)C1=O)C(=O)c1cccs1 | -7.11% (inactive)
58 | O=C1c2ccccc2NC(c2ccccc2O)N1c1ccc(F)cc1 (stereo not drawn) | -11.4% (inactive)
59 | CC1(C)Cc2c(cnn2-c2cccc(F)c2)C(NC(=O)c2ccc(=O)[nH]n2)C1 (stereo not drawn) | 2.67% (inactive)
60 | O=C(CCN1C(=O)c2ccccc2C1=O)Nn1cnnc1 | -10.1% (inactive)
61 | CC(=O)c1ccc(NC(=O)C2CCCN2S(=O)(=O)c2ccc(F)cc2)cc1 (stereo not drawn) | 0.38% (inactive)
62 | O=S1(=O)CCOC[C@H](c2ccccc2)N1Cc1cccc(Cl)c1 | 9.33% (inactive)
63 | C=CCc1cc(C)ccc1OCCCC(C(=O)OCC)C(=O)OCC | -4.53% (inactive)
64 | CCCCOc1ccc(C)cc1CN(CCO)CCO | -0.81% (inactive)
65 | Cc1cc(NC(=O)c2cccs2)n(-c2ccccc2)n1 | -5.58% (inactive)
66 | O=C(O)c1cn(-c2ccc(F)cc2)c(=O)c2ccccc12 | -6.8% (inactive)
67 | CCOC(=O)c1cn(-c2ccc([N+](=O)[O-])cc2)c2cc(Cl)c([N+](=O)[O-])cc2c1=O | -25.3% (inactive)
68 | CNC(=O)C(=O)NCC1OCCN1S(=O)(=O)c1ccc([N+](=O)[O-])cc1 (stereo not drawn) | 0.4% (inactive)
69 | CC(=O)c1c(C)[nH]c(C(=O)COC(=O)c2ccc3c(=O)n4c(nc3c2)CCC4)c1C | -1.34% (inactive)
70 | O=C(Nc1c(Cl)ccc2nsnc12)c1ccco1 | -5.33% (inactive)
71 | Cc1cccc(NC(=O)c2ccc([N+](=O)[O-])o2)c1C | -7.49% (inactive)
72 | Cc1ccccc1NC(=O)c1ccc([N+](=O)[O-])o1 | 11.6% (inactive)
73 | Cc1ccc2nsnc2c1NC(=O)c1ccc([N+](=O)[O-])o1 | 1.72% (inactive)
74 | CCn1nnc(NC(=O)c2ccc(-c3ccccc3[N+](=O)[O-])o2)n1 | 11.3% (inactive)
75 | O=C(Nc1ccc(Cc2ccncc2)cc1)c1ccc(Br)o1 | 7.97% (inactive)

Row | Structure (SMILES) | inhibition
76 | CC(=O)c1ccc(NC(=O)c2ccc([N+](=O)[O-])o2)cc1 | 10.8% (inactive)
77 | CCn1nnc(NC(=O)c2ccc(Br)o2)n1 | 3.35% (inactive)
78 | Cc1c(C(=O)N2CCC(N3CCSCC3)CC2)oc2c(F)cccc12 | -3.19% (inactive)
79 | Cc1cc(NC(=O)NCC(F)(F)F)no1 | -7.59% (inactive)
80 | CCN(CC)C(=O)c1sc2nc(N3CCOCC3)c3c(c2c1N)CCCC3 | 3.42% (inactive)
81 | O=C(Nc1ccccc1Cl)NC1(C(=O)NCc2ccncc2)CCCCC1 | 9.06% (inactive)
82 | CC(C)Cn1c(SCc2nc3ccccc3c(=O)[nH]2)nc2ccccc2c1=O | -7.91% (inactive)
83 | Cc1sc(NC(=O)C2=COCCO2)nc1-c1ccc(F)cc1 | -5.87% (inactive)
84 | O=C1CSC(c2ccc3c(c2)OCO3)N1c1ccc(Oc2ccccc2)cc1 (stereo not drawn) | 7.07% (inactive)
85 | Fc1ccc(CSc2ccc(-c3ccco3)nn2)cc1 | 6.93% (inactive)
86 | c1ccc(CSc2ccc(-c3ccco3)nn2)cc1 | 9.52% (inactive)
87 | C[C@]12CCC(=O)C=C1CC[C@@H]1C2CC[C@]2(C)C(=O)CCC12 (stereo partly drawn) | -12.1% (inactive)
88 | O=[N+]([O-])c1ccc(N/N=C/c2ccccc2)c(F)c1 | -8.42% (inactive)
89 | O=C(CCc1nnc(Cc2ccc(-c3ccccc3)cc2)o1)NCCc1cccnc1 | -5.62% (inactive)
90 | O=C(Oc1ccc(Cl)c2cccnc12)c1ccco1 | -5.73% (inactive)
91 | O=C(Oc1c(Cl)cc(Cl)c2cccnc12)c1cccs1 | 13.7% (inactive)
92 | O=C(Oc1ccc(Cl)c2cccnc12)c1cccc([N+](=O)[O-])c1 | -4.89% (inactive)
93 | O=C(Oc1cccc2cccnc12)c1cccc([N+](=O)[O-])c1 | 1.2% (inactive)
94 | O=C(Nc1cccc(Cl)c1)c1ccc(=O)[nH]n1 | 12.7% (inactive)
95 | CC1CCC(NC(=O)c2nn(C)c3c2CS(=O)(=O)c2ccccc2-3)CC1 (stereo not drawn) | 5.03% (inactive)
96 | COc1cccc(C(=O)NNC(=O)Cc2ccc(Cl)cc2)c1 | -3.92% (inactive)
97 | CSCCC(N=C(NS(=O)(=O)c1ccc(C)cc1)c1ccccc1)C(=O)O (stereo not drawn) | -3.75% (inactive)
98 | CCC(C)(C)NC(=O)CN(C(=O)c1snc(C(N)=O)c1N)c1ccc2nc(C)sc2c1 | -5.66% (inactive)

From PubChem BioAssay AID1850 (Southern Research Specialized Biocontainment Screening …, 2009)
